Results on 57 sequences are retold here after paper PMC7819943, “Rice protein-binding microarrays: a tool to detect cis-acting elements near promoter regions in rice”.

Whole data set: some 39,000 sequences, median “fluorescence intensity (a.u.)” near 4,300, cut for the highest 2% near 39,000. Only a selection was taken, and the highest values are over-represented in it overall.

The target in the assay is T1, OsSMF1 (Oryza sativa, UniProt Q6ZLB0 1-436).
T1 sequence: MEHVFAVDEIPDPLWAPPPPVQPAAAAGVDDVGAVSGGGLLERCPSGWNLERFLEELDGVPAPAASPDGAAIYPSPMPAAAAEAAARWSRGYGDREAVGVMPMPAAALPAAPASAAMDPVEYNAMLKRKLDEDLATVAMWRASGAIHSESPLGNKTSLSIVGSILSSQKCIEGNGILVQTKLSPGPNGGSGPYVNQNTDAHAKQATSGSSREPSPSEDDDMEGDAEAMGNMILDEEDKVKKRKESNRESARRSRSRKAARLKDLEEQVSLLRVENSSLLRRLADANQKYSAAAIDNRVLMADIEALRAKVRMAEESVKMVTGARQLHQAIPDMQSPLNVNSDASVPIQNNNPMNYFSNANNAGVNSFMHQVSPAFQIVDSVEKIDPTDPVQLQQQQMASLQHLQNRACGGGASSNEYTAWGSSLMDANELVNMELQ
Put plainly: protein-binding microarray (RPBM); PBS, 2% BSA, 51.3 ng/ul salmon testes DNA, 50 uM zinc acetate, 200 nM TF, 25 C, 1 h; high values mean tight binding. The note with it: protein: recombinant; tags: N-terminal polyhistidine and DsRed monomer fusion (pET32a); chain copies: 2; label: CyDye5-dUTP incorporated in the synthesized complementary strand; 3' TTTTT single-stranded linker to array surface; dsDNA, one strand shown. In a few lines:
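Per-feature fluorescence intensity (arbitrary units), read on an Axon 4000B scanner, is the binding signal. Transcription factors carrying an N-terminal polyhistidine tag and DsRed fusion were expressed in E. coli BL21-CodonPlus and purified on Ni–NTA. A custom Agilent array, made double-stranded by primer extension with Cy5-dUTP and blocked with 2% BSA, was incubated with 200 nM protein in PBS, 2% BSA, salmon testes DNA and 50 µM zinc acetate at 25 °C for 1 h and then washed.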
For the sequence “AAACTAGCCACGTTGGCGCCACGTCAGCCAAAACCGCCTTCGGAGTCACCTAGTGCAG”, the binding signal is 33700 fluorescence intensity (a.u.).

In the case of “CGATGAGCACCGCAGCGATTGACATATTGCAATATCGTTCCGGAGTCACCTAGTGCAG”, the binding signal is 3550 fluorescence intensity (a.u.). With “CTCCTGGTACGCCTCGCTCAGCTCGTCCACCGTCGCCTCCCGGAGTCACCTAGTGCAG” the figure was 3750 fluorescence intensity (a.u.); with “TAGGGGAGCCTCGACACGACGCCGCTGGCGTGGCGCGTCCCGGAGTCACCTAGTGCAG”, 9370 fluorescence intensity (a.u.); with “CATAGATCTTTTGACTAGGTTTTCGTTCCACGTGGCATCACGGAGTCACCTAGTGCAG”, 12900 fluorescence intensity (a.u.). As to “CCAGGCACCGACCTGTAGTTGCATCAGCAAACCATGGCTGCGGAGTCACCTAGTGCAG”, the binding signal is 4690 fluorescence intensity (a.u.). Consider “CGGTTTTAGCTGACGTGGCGCCTACGTGGCAAAGTTGACCCGGAGTCACCTAGTGCAG”, for which the binding signal was 44700 fluorescence intensity (a.u.).

Take “ATATGTGCTGGCCGCTGAGGTATACAGTATATGGGCCAACCGGAGTCACCTAGTGCAG”: the binding signal is 3580 fluorescence intensity (a.u.). For “GGTCCCTCAGCGGTTTTGGCTGACGTGGCGCATACGTGGCCGGAGTCACCTAGTGCAG” the value was 51700 fluorescence intensity (a.u.). Regarding “TTAGTTTTATATAAAATGTGTCACATGATAATAGTAGTACCGGAGTCACCTAGTGCAG”, the binding signal is 3870 fluorescence intensity (a.u.). With “TGTGGTGTGTGTGTGGCTGAAACCGCGAGGCCGCCGCGAGCGGAGTCACCTAGTGCAG” the figure was 3440 fluorescence intensity (a.u.). As to “CCCTACGTGCACACATCCAGCTCCATTATATAGCCATTTTCGGAGTCACCTAGTGCAG”, the binding signal was 54800 fluorescence intensity (a.u.). With “TGCGGACTACGTCAAGCTGACGTCATCTCCGACCCGACCTCGGAGTCACCTAGTGCAG” the figure was 54000 fluorescence intensity (a.u.); with “CCACACAGCGATAATCGAGCGGATTGGACCAAAGTACGAGCGGAGTCACCTAGTGCAG”, 38200 fluorescence intensity (a.u.); with “AGTTTTGTACGCATGTGTGGCGCTGACGTCATGCCCGATCCGGAGTCACCTAGTGCAG”, 18000 fluorescence intensity (a.u.). Consider “GGCAGCGACCACGACACGTCGTTGTTCCCTCTGCTCCCGCCGGAGTCACCTAGTGCAG”, for which the binding signal is 6470 fluorescence intensity (a.u.). With “AGCTGTGCCAACGAGCCCTTAATTAGTTATTATCTCTTCTCGGAGTCACCTAGTGCAG” the figure was 44600 fluorescence intensity (a.u.); with “GACGGCGCGGTCGACCCACCGTCTGCCACGTCAGCTTGCCCGGAGTCACCTAGTGCAG”, 50100 fluorescence intensity (a.u.); with “AAATACATCCAAGAACACAATATATTCCAATATTTTGTCACGGAGTCACCTAGTGCAG”, 34500 fluorescence intensity (a.u.). “TTTTAGTATATTTATATACTTTGTGCAAGGTGACATGTACCGGAGTCACCTAGTGCAG”: the binding signal is 3440 fluorescence intensity (a.u.). Regarding “CCAGCCCCGCGCCGGCCGCCGTCCGTCCGCCCGCGCGCGGCGGAGTCACCTAGTGCAG”, the binding signal is 3540 fluorescence intensity (a.u.). With “TGATTGCAACAGGTGGGCTGGTTTTGCGTCATTTGACCAGCGGAGTCACCTAGTGCAG” the figure was 51900 fluorescence intensity (a.u.). As for “CGTGATCAATTCGCCTCATGCTGGCGTGACGCGGACCGAGCGGAGTCACCTAGTGCAG”, the binding signal is 6720 fluorescence intensity (a.u.). For “CTTCCCGCCGCCGCCACTGCCACGAACAGTTCGCTCACCGCGGAGTCACCTAGTGCAG” the value was 3200 fluorescence intensity (a.u.); for “TGCGTGTTTGATGATATACACGTGCGTATATGTCTACCGTCGGAGTCACCTAGTGCAG”, 3880 fluorescence intensity (a.u.). For “TAGCTCGTACTCCTACATCGTAGCCACCGCGCCTCCCATGCGGAGTCACCTAGTGCAG” the value was 3640 fluorescence intensity (a.u.); for “TTTGACTCCGATTTTATCCGACGTGGCAGCTGACTCAGCGCGGAGTCACCTAGTGCAG”, 25300 fluorescence intensity (a.u.). With “GATGATGATGATGATGATGATGAGAAGGTGGTGCCGCCGCCGGAGTCACCTAGTGCAG” the figure was 4280 fluorescence intensity (a.u.); with “TCGATTTACTGACAAAATTGTATCCCAAAACAATGGCTTACGGAGTCACCTAGTGCAG”, 33700 fluorescence intensity (a.u.). Take “AATTATCTTGAAGCACCTCAACTCAACCTGATGTCATACACGGAGTCACCTAGTGCAG”: the binding signal is 4390 fluorescence intensity (a.u.). For “TGGATTTTGCACCGATCGCACCACGTCTCCGTCTGTTTGCCGGAGTCACCTAGTGCAG” the value was 4240 fluorescence intensity (a.u.); for “GCAATCTCATGATTCATGCAGCTTTGTAGCAATGTGTGCTCGGAGTCACCTAGTGCAG”, 3140 fluorescence intensity (a.u.).

As to “AGCTCAGCTGTCACGGTGTCACCTGTCAGCGCCCACAACTCGGAGTCACCTAGTGCAG”, the binding signal is 6140 fluorescence intensity (a.u.).

In the case of “GGTTGGTATTAACCGCTGATGGTGAATGCCAACCTCAGAACGGAGTCACCTAGTGCAG”, the binding signal is 51200 fluorescence intensity (a.u.).

Take “CCGGTCGTCCGTCAGCATCCTCTCTTCCGTTGGTCATCCTCGGAGTCACCTAGTGCAG”: the binding signal is 4550 fluorescence intensity (a.u.). Turning to “ACATGCCGCTAGGAAATATCCCATCCGGTGCCTGTCTAGACGGAGTCACCTAGTGCAG”, the binding signal is 3150 fluorescence intensity (a.u.). With “GTTCAGAATGTGGTGGCGACGTAAGGTGATTTGGAAGGCGCGGAGTCACCTAGTGCAG” the figure was 43500 fluorescence intensity (a.u.). For “ATACCATATGAGCAAATACGCAGGAATCAGTACTGTATTTCGGAGTCACCTAGTGCAG” the value was 39500 fluorescence intensity (a.u.); for “TGGGAGAGGGTAGTAGGTGGGCCGAGGTACACACGTGGGGCGGAGTCACCTAGTGCAG”, 5560 fluorescence intensity (a.u.). For “GGCACTATAGATGTTTGGTTTCGCTGACGTGGCATTCTAGCGGAGTCACCTAGTGCAG” the value was 49000 fluorescence intensity (a.u.); for “CAGGCCAGAACAACTGCTCGGCCCGATAGGAGGGCCTACTCGGAGTCACCTAGTGCAG”, 55800 fluorescence intensity (a.u.).

Take “GAAATGCCAAGTGTGAGAAGATGACGCACCCAAATGCAACCGGAGTCACCTAGTGCAG”: the binding signal was 5640 fluorescence intensity (a.u.). With “TTGTTCCTTGCTAATATATTGACGTGTAATTCTTTTATGCCGGAGTCACCTAGTGCAG” the figure was 9690 fluorescence intensity (a.u.). Take “GTGGCGCGCGCGCGCACGCACGCTGGGCGACACGCCACGCCGGAGTCACCTAGTGCAG”: the binding signal was 4530 fluorescence intensity (a.u.).

Take “GAAAATAAGGGAGTTTTCTGCAAAATTTGATGAATGGAAGCGGAGTCACCTAGTGCAG”: the binding signal is 3230 fluorescence intensity (a.u.). With “TTAATTGAAATGCCACCTAAGCACCACGTCAGCACACAGACGGAGTCACCTAGTGCAG” the figure was 18700 fluorescence intensity (a.u.); with “AGTGCTTTATTTTGCTGATTCATTGTTAAAATTGCCTCTACGGAGTCACCTAGTGCAG”, 5500 fluorescence intensity (a.u.).

Turning to “TCAAATTGTCACATAAGCGTCATGTCAATGCCACGTCAGACGGAGTCACCTAGTGCAG”, the binding signal was 27200 fluorescence intensity (a.u.). With “GTTCCACATGTCATCCTCTCCCTTTCTTCTTCCTCCCCTCCGGAGTCACCTAGTGCAG” the figure was 3930 fluorescence intensity (a.u.); with “TGACCTACTTGCACTTATAATTTATAGTATTATGATGTGTCGGAGTCACCTAGTGCAG”, 3290 fluorescence intensity (a.u.). With “TCCGTATGAAATAGTGTCTCCGTCAGATTGGGGAAGCGGGCGGAGTCACCTAGTGCAG” the figure was 3200 fluorescence intensity (a.u.).

Take “ACACTGCCACGTCAGCGCCACGTTAGCAAAACCGTCCTCCCGGAGTCACCTAGTGCAG”: the binding signal was 35500 fluorescence intensity (a.u.). In the case of “CGCAAACATTTTCGGAATATACGAATCCAGCGTTGCACTGCGGAGTCACCTAGTGCAG”, the binding signal was 3250 fluorescence intensity (a.u.).

As to “GGGCTCCCTCCACCGCCGCCTCCGCCACCGCCTCGCCGCCCGGAGTCACCTAGTGCAG”, the binding signal was 3150 fluorescence intensity (a.u.). For “ATCTAGCGACGAGAAGAGAGGAAGGGAGGGAGGCGTCACGCGGAGTCACCTAGTGCAG” the value was 3830 fluorescence intensity (a.u.); for “TCGGCGGTCGTGGAGGTGGTGGCAGGCGGTCGTGGCGGAGCGGAGTCACCTAGTGCAG”, 3990 fluorescence intensity (a.u.).

Turning to “TGTTTAATAATAAATTTAGTAACATCAATTTTACATGATTCGGAGTCACCTAGTGCAG”, the binding signal was 46100 fluorescence intensity (a.u.).
